Experimental data: the supplement of paper PMC7411054
Counter-ions that a name gives are not always drawn.

How the values were obtained:
Assay in all cases: lowest phenotypically active concentration; higher = less potent
Settings in all cases: treatment time: 24 h
A549-CANX-COX4 = system: A549-CANX-COX4
How it was run: (§1)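 Two criteria together defined phenotypic activity: deviation and reproducibility. Deviation meant ≥3 of 4 wells beyond the 95th percentile of Euclidean distances in solvent control wells, and reproducibility meant a median replicate Pearson correlation above the 95th percentile of non-replicates. Wells had been treated for 24 h at 0.3, 1, 3 or 9 µM in fifteen gene-edited A549, HepG2 and WPMY1 reporter lines before live imaging.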

A549-TP53BP1-CLTA = system: A549-TP53BP1-CLTA
How it was run: as §1

HepG2-CANX-COX4 = system: HepG2-CANX-COX4
How it was run: as §1

HepG2-GM130-SQSTM1 = system: HepG2-GM130-SQSTM1
How it was run: as §1

HepG2-TUBA1B-RELA = system: HepG2-TUBA1B-RELA
How it was run: as §1

WPMY1-CANX-COX4 = system: WPMY1-CANX-COX4
How it was run: as §1

WPMY1-GM130-SQSTM1 = system: WPMY1-GM130-SQSTM1
How it was run: as §1

WPMY1-TP53BP1-CLTA = system: WPMY1-TP53BP1-CLTA
How it was run: as §1

WPMY1-ACTB-RAB5A = system: WPMY1-ACTB-RAB5A
How it was run: as §1

WPMY1-TUBA1B-RELA = system: WPMY1-TUBA1B-RELA
How it was run: as §1

| SMILES | lowest phenotypically active concentration (A549-CANX-COX4) [µM] | lowest phenotypically active concentration (A549-TP53BP1-CLTA) [µM] | lowest phenotypically active concentration (HepG2-CANX-COX4) [µM] | lowest phenotypically active concentration (HepG2-GM130-SQSTM1) [µM] | lowest phenotypically active concentration (HepG2-TUBA1B-RELA) [µM] | lowest phenotypically active concentration (WPMY1-CANX-COX4) [µM] | lowest phenotypically active concentration (WPMY1-GM130-SQSTM1) [µM] | lowest phenotypically active concentration (WPMY1-TP53BP1-CLTA) [µM] | lowest phenotypically active concentration (WPMY1-ACTB-RAB5A) [µM] | lowest phenotypically active concentration (WPMY1-TUBA1B-RELA) [µM] |
| --- | --- | --- | --- | --- | --- | --- | --- | --- | --- | --- |
| CCCCCCCCCCNCCSSCc1ccc(Cl)cc1 | 9 | 9 | 1 | 9 | 3 | 3 | 9 | 9 |  |  |
| CC(=O)c1c(C)c2cnc(Nc3ccc(N4CCNCC4)cn3)nc2n(C2CCCC2)c1=O | ≤ 0.3 | ≤ 0.3 | ≤ 0.3 | ≤ 0.3 | ≤ 0.3 | 3 | 9 | 9 | 9 | 9 |
| N=C(N)c1ccc(OCCCCCOc2ccc(C(=N)N)cc2)cc1 [pentamidine] | ≤ 0.3 | 3 | 9 |  | 9 |  | 9 |  |  |  |
| CN(C)C(=O)C(CCN1CCC(O)(c2ccc(Cl)cc2)CC1)(c1ccccc1)c1ccccc1 [loperamide] | 9 | 9 |  | 9 | 3 | 9 | 9 | 9 | 9 | 9 |
| O=C(NOC[C@H](O)CO)c1ccc(F)c(F)c1Nc1ccc(I)cc1F | 1 | ≤ 0.3 | ≤ 0.3 | ≤ 0.3 | ≤ 0.3 |  | 3 | 1 | 1 |  |
| CC[C@H](CO)Nc1nc(NCc2ccccc2)c2ncn(C(C)C)c2n1 [Roscovitine] | 9 | 9 | 3 | 9 | 3 | 9 |  | 9 | 9 | 9 |
| Cn1cnc2c(F)c(Nc3ccc(Br)cc3Cl)c(C(=O)NOCCO)cc21 [selumetinib] | 1 | ≤ 0.3 | ≤ 0.3 | ≤ 0.3 | 1 |  | 3 | 3 | 9 |  |
| CNc1nc(-c2ccc3c(N)n[nH]c3c2)cc(N2C[C@@H](C(=O)NC3CCCCC3)CC[C@H]2C)n1 | 3 | 3 | 3 | 3 | 9 | 1 | ≤ 0.3 | ≤ 0.3 | 1 | 1 |
| O=C1N=C(NCc2cccs2)S/C1=C\c1ccc2ncccc2c1 | 3 | 3 | 3 | 9 | 3 | 3 | 1 | 3 | 3 | 3 |
| CN(C)CC(=O)N1CCC[C@@H](n2nc(-c3ccc(Oc4ccccc4)cc3)c3c(N)ncnc32)C1 | 9 | 9 | 3 | 3 | 1 | 9 | 3 | 3 | 3 | 3 |
| CC1(C)CC(=O)C2=C(C1)NC(=S)NC2c1cccc(O)c1 (configuration not stated) [Dimethylenastron] | 3 | 3 | 1 | 1 | 1 | 3 | 1 | 1 | 1 | 1 |
| O=C(O)[C@]1(Cc2cccc(Nc3nccs3)n2)CC[C@@H](Oc2cccc(Cl)c2F)CC1 | 1 | 1 | 1 | ≤ 0.3 | ≤ 0.3 | 1 |  | ≤ 0.3 | ≤ 0.3 | ≤ 0.3 |
| CCN(CC)CCNc1ccc(CO)c2sc3ccccc3c(=O)c12 [hycanthone] | 9 | 9 |  | 9 | 9 | 9 | 3 | 9 | 9 | 9 |
| CN(C)CCCN1c2ccccc2Sc2ccc(Cl)cc21 [chlorpromazine] | 9 | 9 | 9 | 9 | 9 | 9 |  | 9 | 9 | 9 |
| Cc1ccc(Nc2nccc(N(C)c3ccc4c(C)n(C)nc4c3)n2)cc1S(N)(=O)=O [pazopanib] | 3 | 1 | 3 | 3 |  | 3 |  |  | 9 | 3 |
| O=C(Nc1cccnc1)N1CCC(Cc2cccc(Oc3ccc(C(F)(F)F)cn3)c2)CC1 | 9 | 9 |  |  | 9 |  | 9 |  |  |  |
| O=C1c2c(O)ccc(O)c2C(=O)c2c(NCCNCCO)ccc(NCCNCCO)c21 [mitoxantrone] | ≤ 0.3 | ≤ 0.3 | ≤ 0.3 | ≤ 0.3 | ≤ 0.3 | ≤ 0.3 | ≤ 0.3 | ≤ 0.3 | ≤ 0.3 | ≤ 0.3 |
| S=C(S)N1CCCC1 [Pyrrolidinedithiocarbamate ammonium] | 3 | 9 | 3 | 9 | 9 |  | 9 |  |  |  |
| CCCCNNC(=O)c1ccc(Br)cc1 | 3 | 3 | 1 | 1 | 9 | 9 | 3 | 9 |  | 9 |
| CC(C)(C)c1nc(-c2cccc(NS(=O)(=O)c3c(F)cccc3F)c2F)c(-c2ccnc(N)n2)s1 [dabrafenib] | 1 | ≤ 0.3 | ≤ 0.3 | ≤ 0.3 | ≤ 0.3 | 1 |  |  | 1 | 1 |
| C=CC(=O)Nc1cccc(Nc2nc(Nc3ccc(Oc4ccnc(C(=O)NC)c4)cc3)ncc2F)c1 | 9 | 9 |  | 9 | 9 | 9 | 9 |  | 3 |  |
| CC[C@]12CCCN3CCc4c(n(c5ccccc45)C(=O)C1)[C@@H]32 [Eburnamonine (-)] | 9 | 9 |  |  | 9 | 9 |  | 3 | 9 | 9 |
| Nc1ccc(-c2cccc3c(=O)cc(N4CCOCC4)oc23)cc1 | 9 | 9 | 9 | 3 | 9 | 3 | 3 | 9 | 3 | 9 |

| SMILES | lowest phenotypically active concentration (A549-CANX-COX4) [µM] | lowest phenotypically active concentration (A549-TP53BP1-CLTA) [µM] | lowest phenotypically active concentration (HepG2-CANX-COX4) [µM] | lowest phenotypically active concentration (HepG2-GM130-SQSTM1) [µM] | lowest phenotypically active concentration (HepG2-TUBA1B-RELA) [µM] | lowest phenotypically active concentration (WPMY1-CANX-COX4) [µM] | lowest phenotypically active concentration (WPMY1-GM130-SQSTM1) [µM] | lowest phenotypically active concentration (WPMY1-TP53BP1-CLTA) [µM] | lowest phenotypically active concentration (WPMY1-ACTB-RAB5A) [µM] | lowest phenotypically active concentration (WPMY1-TUBA1B-RELA) [µM] |
| --- | --- | --- | --- | --- | --- | --- | --- | --- | --- | --- |
| CC(C)(C)c1cc(NC(=O)Nc2ccc(-c3cn4c(n3)sc3cc(OCCN5CCOCC5)ccc34)cc2)no1 [quizartinib] | 3 | 3 |  | 3 | 3 | 1 | 9 | 9 | 3 | 3 |
| Nc1ncnc(Nc2ccc(OCc3ccccc3)c(Cl)c2)c1/C=N/OCCN1CCOCC1 | 9 | 1 |  | 9 | 9 |  |  |  |  |  |
| CCCCOc1c(C(=O)c2c(F)cc(C)cc2F)cnc2[nH]ncc12 | ≤ 0.3 |  |  | 9 | ≤ 0.3 | ≤ 0.3 |  |  | ≤ 0.3 | 3 |
| CCCCc1oc2ccc(NS(C)(=O)=O)cc2c1C(=O)c1ccc(OCCCN(CCCC)CCCC)cc1 [dronedarone] | 9 |  |  | 9 | 3 | 9 |  | 9 | 9 | 9 |
| C[C@@H]1C[C@H]2[C@@H]3CCC4=CC(=O)C=C[C@]4(C)[C@@]3(Cl)[C@@H](O)C[C@]2(C)[C@@]1(OC(=O)c1ccco1)C(=O)CCl [mometasone furoate] | ≤ 0.3 | ≤ 0.3 |  |  |  |  | 3 |  |  |  |
| COc1ccc(-c2cc(=O)c3c(O)cc(O)cc3o2)cc1O [Diosmetin] | 9 |  |  |  | 9 | 9 |  | 9 |  | 9 |
| CCn1c(=O)n([C@H]2CCCN(c3nccc(-c4cc5ccccc5o4)n3)C2)c2ccccc21 | 3 | 9 |  |  |  | 3 |  |  |  |  |
| O=c1c(-c2ccc(O)cc2)coc2cc(O[C@@H]3O[C@H](CO)[C@@H](O)[C@H](O)[C@H]3O)cc(O)c12 [Genistin] | 9 | 9 |  |  |  | 9 |  | 9 | 9 |  |
| COc1c(Cl)cc2c([nH]c3cnccc32)c1NC(=O)c1cccnc1C [ML 120B dihydrochloride] | 9 |  | 9 |  |  |  |  |  |  |  |
| CN(C)c1ccc(/C=C2\C(=O)Nc3ccccc32)cc1 | 9 | 3 |  | 9 | 9 | 3 | 3 | 9 | 9 |  |
| Cc1cc2c(F)c(Oc3ncnn4cc(OC[C@@H](C)OC(=O)[C@H](C)N)c(C)c34)ccc2[nH]1 [brivanib-alaninate] | 9 | 9 | 3 | 9 | 9 | 3 | 3 | 3 | 3 | 3 |
| C/C(=N/NC(=N)N)c1ccc(NC(=O)Nc2ccc(/C(C)=N/NC(=N)N)cc2)cc1 | 9 |  | 9 | 3 | 3 | 3 | 9 |  | 3 |  |
| CC/C(=C(/c1ccccc1)c1ccc(OCCN(C)C)cc1)c1ccccc1 [tamoxifen] | 9 |  |  | 9 | 3 | 9 | 9 | 9 | 9 | 9 |
| O=c1cc(-c2ccccc2)oc2c(O)c(O)ccc12 [7,8-Dihydroxyflavone] | 9 |  | 9 | 9 |  | 9 | 9 |  | 9 | 9 |
| CC(C)c1cnn2c(NCc3ccccc3)cc(NCCCCCCN)nc12 [BS 181 dihydrochloride] | 9 | 9 |  |  |  | 9 |  | 9 |  | 9 |
| O=C1/C(=C\c2ccncc2)CCC/C1=C\c1ccncc1 | 3 |  | 3 | 1 | 3 | 3 | 3 | 9 | 3 | 3 |
| COc1cc2ncnc(Nc3cccc(Br)c3)c2cc1OC | 1 | ≤ 0.3 |  | 9 | 9 | 9 | 9 | 3 |  |  |
| CC(C)(C)c1cc(C(=O)/C=C/c2ccc(C(=O)O)cc2)cc(C(C)(C)C)c1 | 9 |  | ≤ 0.3 | 9 |  | ≤ 0.3 | ≤ 0.3 | ≤ 0.3 | ≤ 0.3 | 3 |
| CCc1cncnc1N1CCN(Cc2nc3cc(C(F)(F)F)ccc3[nH]2)CC1 | 9 |  | 9 | 9 | 3 |  |  |  |  | 9 |
| OCc1cc(C(O)CNCCCCCCOCCCCc2ccccc2)ccc1O (configuration not stated) [salmeterol] | 9 |  |  | 9 | 9 | 3 | 1 | 9 | 9 | 9 |
| C=C1C(=O)O[C@@H]2[C@H]3O[C@]3(C)CCC=C(C)CC[C@@H]12 [Parthenolide] | 9 |  | 9 | 3 |  | 9 | 9 |  | 9 | 9 |
| Cc1cc(F)c(Nc2ncnc3cc(OCc4ccccc4)ccc23)cc1O | 9 |  |  |  |  | 3 |  |  |  | 9 |
| c1cc(-c2cc(C3CCNCC3)[nH]n2)ccn1 | 9 |  | 9 |  |  | 9 |  |  | 9 |  |
